# PubChem BioAssay AID1159580 (chemical genetic matrix, 2015)
# Where “and” joins values, the source holds several entries; their conditions need not be identical. Identical values can stand only once. About 2,000 (36%) of roughly 5,500 compounds were called active. Another 18% or so got no clear call; they are omitted. The list shows a part of the results. Unmarked numbers belong to inactive results. Rule as the data show it: active = normalized growth mostly below about 0.91 (no sharp cut-off); inconclusive = no clear call, values can overlap the other calls; inactive = mostly above about 0.92.
# Experiment: chemical genetic growth profiling, strain panel (AID 1159580);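 also: tested at 20 µM; growth read once vehicle control cultures reached saturation at 30 °C; 1 = growth at the plate median or of vehicle wells; lower values mean less growth of the strain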
# Conditions: growth OD
# [1] = S. cerevisiae deletion strains, locus YJR075W, strain HOC1, active compounds read low
# [2] = S. cerevisiae deletion strains, locus YNL153C, strain GIM3, active compounds read low
smiles,measurement,setting,value
CC12CCC3c4ccc(OC(=O)c5ccccc5)cc4CCC3C1CCC2O (stereo not given),normalized growth,"S. cerevisiae deletion strains, locus YBR021W, strain FUR4, active compounds read low",1.06
same,normalized growth,"S. cerevisiae deletion strains, locus YBR229C, strain ROT2, active compounds read low",1
same,normalized growth,"S. cerevisiae deletion strains, locus YCL029C, strain bik1, active compounds read low",1
same,normalized growth,"S. cerevisiae deletion strains, locus YDL035C, strain GPR1, active compounds read low",1
same,normalized growth,"S. cerevisiae deletion strains, locus YDL074C, strain BRE1, active compounds read low",0.981
same,normalized growth,"S. cerevisiae deletion strains, locus YDL101C, strain DUN1, active compounds read low",0.992
same,normalized growth,"S. cerevisiae deletion strains, locus YDL134C, strain PPH21, active compounds read low",1
same,normalized growth,"S. cerevisiae deletion strains, locus YDL185W, strain tfp1, active compounds read low",0.999
same,normalized growth,"S. cerevisiae deletion strains, locus YDL192W, strain arf1, active compounds read low",0.995
same,normalized growth,"S. cerevisiae deletion strains, locus YDR101C, strain arx1, active compounds read low",0.99
same,normalized growth,"S. cerevisiae deletion strains, locus YDR162C, strain NBP2, active compounds read low",1.02
same,normalized growth,"S. cerevisiae deletion strains, locus YDR318W, strain mcm21, active compounds read low",0.99
same,normalized growth,"S. cerevisiae deletion strains, locus YDR388W, active compounds read low",0.993
same,normalized growth,"S. cerevisiae deletion strains, locus YDR502C, strain sam2, active compounds read low",1
same,normalized growth,"S. cerevisiae deletion strains, locus YEL061C, strain CIN8, active compounds read low",1.01
same,normalized growth,"S. cerevisiae deletion strains, locus YER110C, active compounds read low",1
same,normalized growth,"S. cerevisiae deletion strains, locus YER155C, strain BEM2, active compounds read low",1.01
same,normalized growth,"S. cerevisiae deletion strains, locus YER167W, strain BCK2, active compounds read low",1
same,normalized growth,"S. cerevisiae deletion strains, locus YGL078C, strain dbp3, active compounds read low",1
same,normalized growth,"S. cerevisiae deletion strains, locus YGL086W, strain mad1, active compounds read low",1
same,normalized growth,"S. cerevisiae deletion strains, locus YGL248W, strain PDE1, active compounds read low",0.992
same,normalized growth,"S. cerevisiae deletion strains, locus YGR135W, strain pre9, active compounds read low",0.997
same,normalized growth,"S. cerevisiae deletion strains, locus YGR229C, strain SMI1, active compounds read low",1.02
same,normalized growth,"S. cerevisiae deletion strains, locus YGR252W, strain gcn5, active compounds read low",1
same,normalized growth,"S. cerevisiae deletion strains, locus YHR030C, strain SLT2, active compounds read low",1.01 and 1.03
same,normalized growth,"S. cerevisiae deletion strains, locus YHR079C, strain IRE1 (second series), active compounds read low",1
same,normalized growth,"S. cerevisiae deletion strains, locus YHR079C, strain IRE1, active compounds read low",1.05
same,normalized growth,"S. cerevisiae deletion strains, locus YHR094C, strain hxt1, active compounds read low",0.995
same,normalized growth,"S. cerevisiae deletion strains, locus YHR129C, strain ARP1, active compounds read low",1
same,normalized growth,"S. cerevisiae deletion strains, locus YHR200W, strain rpn10, active compounds read low",1
same,normalized growth,"S. cerevisiae deletion strains, locus YIL066C, strain RNR3, active compounds read low",1
same,normalized growth,"S. cerevisiae deletion strains, locus YIL073C, strain SPO22, active compounds read low",1.03
same,normalized growth,"S. cerevisiae deletion strains, locus YIL125W, strain kgd1, active compounds read low",0.994
same,normalized growth,"S. cerevisiae deletion strains, locus YIR030C, strain dcg1, active compounds read low",0.997
same,normalized growth,"S. cerevisiae deletion strains, locus YJL095W, strain BCK1, active compounds read low",0.958 and 1.01
same,normalized growth,"S. cerevisiae deletion strains, locus YJL134W, strain LCB3, active compounds read low",1.01
same,normalized growth,"S. cerevisiae deletion strains, locus YJL168C, strain set2, active compounds read low",0.989
same,normalized growth,"S. cerevisiae deletion strains, locus YJL187C, strain SWE1 (second series), active compounds read low",1
same,normalized growth,"S. cerevisiae deletion strains, locus YJR043C, strain POL32, active compounds read low",1.01
same,normalized growth,"S. cerevisiae deletion strains, locus YJR066W, strain TOR1, active compounds read low",0.963
same,normalized growth,[1],1.01
same,normalized growth,"S. cerevisiae deletion strains, locus YKL009W, strain mrt4, active compounds read low",1
same,normalized growth,"S. cerevisiae deletion strains, locus YKL068W, active compounds read low",1.01
same,normalized growth,"S. cerevisiae deletion strains, locus YKL085W, strain MDH1 (second series), active compounds read low",1
same,normalized growth,"S. cerevisiae deletion strains, locus YKL085W, strain MDH1, active compounds read low",1
same,normalized growth,"S. cerevisiae deletion strains, locus YKL190W, strain CNB1, active compounds read low",1.01
same,normalized growth,"S. cerevisiae deletion strains, locus YKR001C, strain vps1, active compounds read low",0.945
same,normalized growth,"S. cerevisiae deletion strains, locus YLR039C, strain RIC1, active compounds read low",0.755
same,normalized growth,"S. cerevisiae deletion strains, locus YLR058C, strain SHM2, active compounds read low",1.01
same,normalized growth,"S. cerevisiae deletion strains, locus YLR102C, strain apc9, active compounds read low",0.991
same,normalized growth,"S. cerevisiae deletion strains, locus YLR113W, strain HOG1, active compounds read low",1.02
same,normalized growth,"S. cerevisiae deletion strains, locus YLR262C, strain YPT6, active compounds read low",0.606 (active)
same,normalized growth,"S. cerevisiae deletion strains, locus YLR268W, strain sec22, active compounds read low",1
same,normalized growth,"S. cerevisiae deletion strains, locus YLR330W, strain CHS5, active compounds read low",1.02
same,normalized growth,"S. cerevisiae deletion strains, locus YLR342W, strain FKS1 (second series), active compounds read low",0.999
same,normalized growth,"S. cerevisiae deletion strains, locus YLR371W, strain rom2, active compounds read low",0.995
same,normalized growth,"S. cerevisiae deletion strains, locus YLR418C, strain cdc73, active compounds read low",0.949
same,normalized growth,"S. cerevisiae deletion strains, locus YML016C, strain PPZ1, active compounds read low",1.01
same,normalized growth,"S. cerevisiae deletion strains, locus YML032C, strain rad52, active compounds read low",0.992
same,normalized growth,"S. cerevisiae deletion strains, locus YML124C, strain tub3, active compounds read low",0.999
same,normalized growth,"S. cerevisiae deletion strains, locus YMR078C, strain ctf18, active compounds read low",0.988
same,normalized growth,"S. cerevisiae deletion strains, locus YMR223W, strain ubp8, active compounds read low",1
same,normalized growth,"S. cerevisiae deletion strains, locus YMR263W, strain SAP30, active compounds read low",1.01
same,normalized growth,"S. cerevisiae deletion strains, locus YMR307W, strain GAS1, active compounds read low",1.22
same,normalized growth,"S. cerevisiae deletion strains, locus YNL067W, strain RPL9B, active compounds read low",1.01
same,normalized growth,"S. cerevisiae deletion strains, locus YNL128W, strain TEP1, active compounds read low",1.04
same,normalized growth,[2],0.997
same,normalized growth,"S. cerevisiae deletion strains, locus YNL183C, strain NPR1, active compounds read low",0.934
same,normalized growth,"S. cerevisiae deletion strains, locus YNL233W, strain BNI4, active compounds read low",0.97
same,normalized growth,"S. cerevisiae deletion strains, locus YNL250W, strain rad50, active compounds read low",1
same,normalized growth,"S. cerevisiae deletion strains, locus YNL271C, strain bni1, active compounds read low",0.992
same,normalized growth,"S. cerevisiae deletion strains, locus YNL298W, strain CLA4, active compounds read low",0.993
same,normalized growth,"S. cerevisiae deletion strains, locus YNL307C, strain MCK1, active compounds read low",0.926
same,normalized growth,"S. cerevisiae deletion strains, locus YNR052C, strain pop2, active compounds read low",1
same,normalized growth,"S. cerevisiae deletion strains, locus YOL006C, strain TOP1, active compounds read low",0.921
same,normalized growth,"S. cerevisiae deletion strains, locus YOL012C, strain htz1",0.873
same,normalized growth,"S. cerevisiae deletion strains, locus YOL147C, strain pex11, active compounds read low",1
same,normalized growth,"S. cerevisiae deletion strains, locus YOR061W, strain CKA2, active compounds read low",1
same,normalized growth,"S. cerevisiae deletion strains, locus YOR069W, strain VPS5, active compounds read low",1.01
same,normalized growth,"S. cerevisiae deletion strains, locus YOR136W, strain idh2, active compounds read low",1
same,normalized growth,"S. cerevisiae deletion strains, locus YOR144C, strain elg1, active compounds read low",1
same,normalized growth,"S. cerevisiae deletion strains, locus YOR184W, strain ser1, active compounds read low",0.974
same,normalized growth,"S. cerevisiae deletion strains, locus YOR231W, strain MKK1, active compounds read low",1.03
same,normalized growth,"S. cerevisiae deletion strains, locus YOR316C, strain cot1, active compounds read low",0.992
same,normalized growth,"S. cerevisiae deletion strains, locus YPL055C, strain LGE1, active compounds read low",1
same,normalized growth,"S. cerevisiae deletion strains, locus YPL256C, strain CLN2, active compounds read low",1.06
same,normalized growth,"S. cerevisiae deletion strains, locus YPR119W, strain clb2, active compounds read low",0.994
same,normalized growth,"S. cerevisiae deletion strains, locus YPR141C, strain kar3, active compounds read low",1
same,normalized growth,"S. cerevisiae deletion strains, locus YPR163C, strain tif3, active compounds read low",1.01
same,normalized growth,"S. cerevisiae deletion strains, locus YPR167C, strain met16, active compounds read low",1
same,normalized growth,"S. cerevisiae deletion strains, strain wtn01, active compounds read low",0.996
same,normalized growth,"S. cerevisiae strains, strain wild type, active compounds read low",1
C[C@]12CC[C@@H]3c4ccc(O)cc4CC[C@H]3[C@@H]1CC[C@@H]2O,normalized growth,"S. cerevisiae deletion strains, locus YAL013W, strain DEP1, active compounds read low",1
same,normalized growth,"S. cerevisiae deletion strains, locus YAL040C, strain CLN3, active compounds read low",1.01
same,normalized growth,"S. cerevisiae deletion strains, locus YCL061C, strain MRC1 (second series), active compounds read low",1.01
same,normalized growth,"S. cerevisiae deletion strains, locus YDR150W, strain NUM1, active compounds read low",1.01
same,normalized growth,"S. cerevisiae deletion strains, locus YDR363W, strain ESC2, active compounds read low",1.01
same,normalized growth,"S. cerevisiae deletion strains, locus YER002W, strain NOP16, active compounds read low",1.02
same,normalized growth,"S. cerevisiae deletion strains, locus YGR078C, strain PAC10, active compounds read low",0.999
same,normalized growth,[1],1.01
same,normalized growth,[2],0.948
same,normalized growth,"S. cerevisiae deletion strains, locus YNL175C, strain NOP13, active compounds read low",1.01
same,normalized growth,"S. cerevisiae deletion strains, locus YNL197C, strain WHI3, active compounds read low",1.03
same,normalized growth,"S. cerevisiae deletion strains, locus YNL224C, strain SQS1, active compounds read low",1.03
same,normalized growth,"S. cerevisiae deletion strains, locus YOR083W, strain WHI5 (second series), active compounds read low",0.899
